# Data taken from the supplement of paper PMC4466140.
# What was measured:
# Test in all cases: SPOT peptide array binding signal intensity (averaged, normalized) (arbitrary units (background-subtracted, floor 0; scale differs between SH3 domains)); higher = stronger binding of the SH3 domain to the peptide
# [1] = target: ScBbc1
# Outline: (§1)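 GST-fused SH3 domains, from four yeast species, were produced in E. coli BL21(DE3) and captured on glutathione Sepharose. Membranes of cellulose carrying synthetic 15-mer peptides, in which cysteines had been replaced by serines, were exposed to each domain at 10 μg/ml overnight at 4°C in TBS-based blocking buffer. After anti-GST antibody, an HRP anti-mouse secondary and luminol, spots were imaged and quantified using Genespotter. Binding signal is normalized and background-subtracted spot intensity, averaged over replicates, in arbitrary units that differ between domains.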
# [2] = target: ScBem1-D1
# Outline: as §1
# [3] = target: ScBzz1-D1
# Outline: as §1
# [4] = target: ScBzz1-D2
# Outline: as §1
# [5] = target: ScCyk3
# Outline: as §1
# [6] = target: ScFus1
# Outline: as §1
# [7] = target: ScHof1
# Outline: as §1
# [8] = target: ScHse1
# Outline: as §1
# [9] = target: ScLsb1
# Outline: as §1
# [10] = target: ScLsb2
# Outline: as §1
# [11] = target: ScLsb3
# Outline: as §1
# [12] = target: ScLsb4
# Outline: as §1
# [13] = target: ScMyo3
# Outline: as §1
# [14] = target: ScMyo5
# Outline: as §1
# [15] = target: ScNbp2
# Outline: as §1
# [16] = target: ScPex13
# Outline: as §1
# [17] = target: ScRvs167
# Outline: as §1
# [18] = target: ScSho1
# Outline: as §1
# [19] = target: ScSla1-D1-D2
# Outline: as §1
# [20] = target: ScSla1-D3
# Outline: as §1
# [21] = target: SpAbp1-D1
# Outline: as §1
# [22] = target: SpBbc1
# Outline: as §1
# [23] = target: SpBzz1-D1
# Outline: as §1
# [24] = target: SpBzz1-D2
# Outline: as §1
# [25] = target: SpCyk3
# Outline: as §1
# [26] = target: SpHof1
# Outline: as §1
# [27] = target: SpHof1-2
# Outline: as §1
# [28] = target: SpHof1-3
# Outline: as §1
# [29] = target: SpHse1
# Outline: as §1
# [30] = target: SpLsb1
# Outline: as §1
# [31] = target: SpLsb4
# Outline: as §1
# [32] = target: SpMyo1
# Outline: as §1
# [33] = target: SpNbp2
# Outline: as §1
# [34] = target: SpPex13
# Outline: as §1
# [35] = target: SpRvs167
# Outline: as §1
# [36] = target: SpSla1-D1-D2
# Outline: as §1
# [37] = target: SpSla1-D3
# Outline: as §1
binder,measurement,setting,value
MARRRLPDRPPNGIG,SPOT peptide array binding signal intensity,[1],126
same,SPOT peptide array binding signal intensity,[2],7
same,SPOT peptide array binding signal intensity,[3],29
same,SPOT peptide array binding signal intensity,[4],33
same,SPOT peptide array binding signal intensity,[5],22.5
same,SPOT peptide array binding signal intensity,[6],61
same,SPOT peptide array binding signal intensity,[7],53.2
same,SPOT peptide array binding signal intensity,[8],241
same,SPOT peptide array binding signal intensity,[9],434
same,SPOT peptide array binding signal intensity,[10],176
same,SPOT peptide array binding signal intensity,[11],3700
same,SPOT peptide array binding signal intensity,[12],1540
same,SPOT peptide array binding signal intensity,[13],7
same,SPOT peptide array binding signal intensity,[14],≤ 0
same,SPOT peptide array binding signal intensity,[15],523
same,SPOT peptide array binding signal intensity,[16],438
same,SPOT peptide array binding signal intensity,[17],2820
same,SPOT peptide array binding signal intensity,[18],1560
same,SPOT peptide array binding signal intensity,[19],1290
same,SPOT peptide array binding signal intensity,[20],100
same,SPOT peptide array binding signal intensity,[21],1340
same,SPOT peptide array binding signal intensity,[22],43.8
same,SPOT peptide array binding signal intensity,[23],450
same,SPOT peptide array binding signal intensity,[24],9
same,SPOT peptide array binding signal intensity,[25],221
same,SPOT peptide array binding signal intensity,[26],1210
same,SPOT peptide array binding signal intensity,[27],1530
same,SPOT peptide array binding signal intensity,[28],3040
same,SPOT peptide array binding signal intensity,[29],104
same,SPOT peptide array binding signal intensity,[30],178
same,SPOT peptide array binding signal intensity,[31],5420
same,SPOT peptide array binding signal intensity,[32],52.8
same,SPOT peptide array binding signal intensity,[33],144
same,SPOT peptide array binding signal intensity,[34],123
same,SPOT peptide array binding signal intensity,[35],1670
same,SPOT peptide array binding signal intensity,[36],393
same,SPOT peptide array binding signal intensity,[37],23
